Compound activity: PubChem, National Center for Advancing Translational Sciences (NCATS)
DT40 TDP1 CPT: growth inhibition of DT40 Tdp1-/-;hTDP1 cells with camptothecin (screen for TDP1 inhibitors); chicken DT40 Tdp1-/-;hTDP1 cells + 20 nM CPT, ATP luminescence, 48 h; actives 12% (n = 420,000); Potency, µM (series often up to 46.2 µM), for the others: at the top dose activity change, negative = growth inhibition, usual class: inhibitors; note: % is set by controls: 0 for no effect and ±100 for the full control effect; nearly all actives have a fitted effect of over 55% in size
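Chicken DT40 Tdp1-/- cells stably complemented with human TDP1 were seeded at 400 cells/well in medium containing 20 nM camptothecin, exposed to pin-transferred compounds, and grown at 37 °C for at least 48 hr. Viability was read as ATP luminescence.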
S2 tox: cell viability loss in ATXN counter-screen; Potency, µM (highest dose often 56.7 µM), usual class: cytotoxic; S2 cells (HEK-293 line with an ATXN2-luciferase reporter) viability, CellTiter-Fluor protease fluorescence, 24 h; actives 0.49% (n = 400,000); AID 651635; note: nearly all actives have a fitted effect of over 40% in size
ATXN2 expr inh: ATXN2 expression inhibition | HEK-293 ATXN2-luciferase reporter, luminescence, 24 h | Potency, µM (series often up to 57 µM), without a hit: top-dose activity change, negative = inhibition, actives largely listed as inhibitors | actives 0.72% (n = 360,000); note: % is set by controls: 0 for no effect and ±100 for the full control effect; nearly all actives have a fitted effect of over 55% in size
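qHTS (up to 57 uM final) was run with 24 h compound exposure of reporter cells at 37 °C. Each well was multiplexed: SteadyGlo luminescence measured ATXN2-luciferase expression after a fluorogenic Gly-Phe-AFC viability readout (25 uM final).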
TGFb SMAD3 inh: inhibitors of TGF-b signaling; HepG2 CAGA-GFP TGF-b/SMAD3 reporter, GFP fluorescence, 18 h; TGF-beta stimulated, 500 pg/mL final; Potency, µM (doses to about 46.1 µM), without a hit: at the top dose activity, negative = inhibition, actives largely listed as inhibitors; actives 1.2% (n = 410,000); AID 588855; note: % is set by controls: 0 for no effect and ±100 for the full control effect; nearly all actives have a fitted effect of over 65% in size
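Cell-based qHTS in HEPG2 carrying a CAGA-GFP Smad reporter; compounds added before 500 pg/mL final TGF-beta, 18 h incubation at 37 degrees C, GFP fluorescence quantified per cell by imaging cytometry.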
HepG2 viability: kills HepG2 cells in TGF-b inhibitor counter-screen; actives 0.76% (n = 410,000); HepG2 CAGA-GFP viability, ATP luminescence, 18 h; Potency, µM (top dose mostly 46.1 µM), without a hit: top-dose activity change, negative = cytotoxicity, usual class: cytotoxic; AID 588856
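CellTiter-Glo luminescence gave cytotoxicity after 18 hours at 37 degrees C. The cells were HepG2 CAGA-GFP in 1% FBS DMEM, stimulated with 500 pg/mL TGF-beta after compound addition. %Activity was normalised to no-cell wells (complete cell-killing) and DMSO (no toxicity), and curves were fitted and classified.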
TDP1 cell noCPT: qHTS for Inhibitors of human tyrosyl-DNA phosphodiesterase 1 (TDP1): qHTS in cells in absence of CPT. DT40 Tdp1-/- hTDP1 cells, no CPT, ATP luminescence, 48 h. Potency, µM (doses to about 46.2 µM), for the others: at the highest dose activity change, negative = growth inhibition, hits mostly inhibitors. actives 15% (n = 420,000); note: % is set by controls: 0 for no effect and ±100 for the full control effect; nearly all actives have a fitted effect of over 55% in size
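Compound effects on proliferation are scored in DT40 Tdp1-/-;hTDP1 cells in the absence of CPT. ATP levels (CellTiter-Glo luminescence) are recorded after a ≥48 hr, 37 °C incubation.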
Active calls of the source: *; i = inactive; u = inconclusive; x = not tested or not shown; [ ] = dose if it differs, or a comment. Sampled rows, rich in hits. Any-hit rate of the full collection: about 17%. Calls come from the whole dose curve; as a rule, active = well fitted curve in the direction sought with a large enough effect; inconclusive = small, poorly fitted or top-dose-only effect, or another doubt; inactive = no such curve, though single readings can be large; an effect the other way counts as inactive or inconclusive. Potency is the fitted concentration of half-maximal effect.

SMILES	DT40 TDP1 CPT	S2 tox	ATXN2 expr inh	TGFb SMAD3 inh	HepG2 viability	TDP1 cell noCPT
CN1CCc2c(sc3c2C(=O)NC(c2cn(Cc4ccccc4)c4ccccc24)N3)C1 (stereo not given)	20.6µM*	i	u	1.26µM*	-53.8%	23.1µM*
NC[C@H]1O[C@H](O[C@H]2[C@H](O)[C@@H](O[C@H]3O[C@H](CO)[C@@H](O)[C@H](N)[C@H]3O)[C@H](N)C[C@@H]2N)[C@H](N)[C@@H](O)[C@@H]1O	u	i	8.7%[25.6 µM]	x	x	-24.3%
COc1ccc(-c2nnn(CC(=O)N(Cc3cccs3)C(C)C(=O)NC3CCCC3)n2)cc1OC (stereo not given)	29.1µM*	u	-12.7%	-4.9%	-18.9%	u
Cc1ccc2ncnc(NCc3ccco3)c2c1	7.08µM*	x	x	6.5%	-16.4%	4.47µM*
COC(=O)c1ccc(NC(=O)c2ccccc2NS(C)(=O)=O)cc1	u	i	6.5%	-11.0%	-18.8%	u
CN(C)CCNC(=O)C(=O)Nc1cc2c3c(c1)CCN3C(=O)CC2	22.2%	i	x	2.2%	-38.9%	-1.4%
COCCn1c(=O)c2c(nc3n2CCCN3CCc2ccccc2)n(C)c1=O	4.5%	u	1.2%	0.0%	-1.3%	-7.9%
CCCc1cc(=O)[nH]c(SCC(=O)Nc2cc(S(=O)(=O)N3CCCCC3)ccc2C)n1	-19.8%	i	-2.7%	u	15.8µM*	12.9%
CCc1cccc(CC)c1NC(=O)COC(=O)CC1c2ccccc2CCN1S(=O)(=O)c1ccc(F)cc1 (stereo not given)	u	i	14.4%	8.4%	-12.2%	23.1µM*
O=C(Nc1ccc(C(=O)N2CCOCC2)cc1)c1cc(-c2cccnc2)nc2ccc(Br)cc12	2.31µM*	u	u	9.5%	3.8%	2.31µM*
Cc1c(C(=O)N(Cc2ccccc2)C2CCS(=O)(=O)C2)oc2ccccc12 (stereo not given)	u	i	-21.2%	-6.0%	-23.0%	20.6µM*
CCC(Cc1ccccc1)NC(=O)c1cccc(Nc2nc3ccccc3nc2-n2nc(C)cc2C)c1 (stereo not given)	-26.8%	i	7.2%	14.3%	-1.1%	-22.0%
CC(=O)N1CCN(c2nc(-c3ccco3)c3c(c2C#N)CC(C)(C)SC3)CC1	u	i	1.3%	u	-12.7%	23.1µM*
Cc1ccc(OCC(=O)N2CC3(C)CC2CC(C)(C)C3)cc1 (stereo not given)	u	i	1.4%	-6.5%	-22.1%	u
O=C1CC(C(=O)O)C2(CCCC2)O1 (stereo not given)	1.5%	i	5.5%	0.3%	-5.4%	3.1%
OCC1(Cc2ccc(Cl)cc2)CCN(CC2CC=CCC2)CC1 (stereo not given)	29.1µM*	i	8.0%	-21.7%	-39.3%	u
CC1=C(C(=O)N(C)C)CC(CC(=O)NCCCCc2ccccc2)C(=O)N1Cc1ccc(C(C)(C)C)cc1 (stereo not given)	16.4µM*	u	u	u	-22.4%	13µM*
CCC(NC(=O)c1ccc([N+](=O)[O-])cc1[N+](=O)[O-])c1ccccc1 (stereo not given)	-28.8%	i	-4.8%	-23.3%	-31.1%	u
COc1ccc(/C=c2\[nH]c(=O)/c(=C/c3ccc(OC)c(OC)c3)[nH]c2=O)cc1OC	-1.4%	x	x	2.5%	-14.4%	-23.0%
COc1cc(OC)c(NC(=O)CCc2c(C)nc3c4c(C)cc(C)nc4nn3c2C)cc1Cl	-17.9%	i	4.1%	11.6%	-1.8%	-20.8%
CCc1cc2cc(C)cc(C)c2nc1SCC(=O)N1CCCC1	29.1µM*	i	-9.8%	2.4%	6.5%	u
CN(c1ccccc1C(=O)Nc1ccccc1C(=O)NCc1ccco1)S(C)(=O)=O	0.7%	i	1.5%	5.3%	-3.4%	2.7%
COC(=O)c1cccc(NC(=S)Nc2ccc(Cl)c(Cl)c2)c1	-2.2%	u	-37.7%	u	-24.8%	25.9µM*
CCc1cccc(OCC2Cn3c(nc4c3c(=O)[nH]c(=O)n4C)O2)c1 (stereo not given)	8.2µM*	i	-14.9%	-0.3%	-21.6%	u
